HP1b chromo inh: HP1-beta chromodomain-methylated histone interaction inhibition; P83916; AlphaScreen HP1-beta / biotin-H3K9me3 peptide binding; Potency, µM (top dose mostly 114 µM), inactives show top-dose activity change, negative = inhibition, hits mostly inhibitors; 0.56% of 390,000 active; AID 540317; note: nearly all actives have a fitted effect of over 70% in size
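HP1-beta protein (50 nM final) preincubated 30 min at room temperature with biotinylated H3(1-18)K9me3 peptide (50 nM) in PBS pH 7.4, 0.01% Tween-20, then compound added for 30 min. AlphaScreen streptavidin donor/nickel chelate acceptor beads (10 ug/mL final), 30 min dark, luminescence read.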
BAZ2B block: inhibitors of human BAZ2B bromodomain | Q9UIF8 | AlphaScreen BAZ2B-H3K14Ac peptide displacement | Potency, µM (series often up to 114 µM), inactives show at the highest dose activity change, negative = inhibition, usual class: inhibitors | 4.4% of 360,000 active | AID 504333; note: % is set by controls: 0 for no effect and ±100 for the full control effect; nearly all actives have a fitted effect of over 60% in size
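Protein-peptide AlphaScreen: BAZ2B 50 nM, b-H3K14Ac 50 nM, 1x PBS pH 7.4 + 0.01% Tween-20. Preincubation 30 min RT; cpd 30 min RT (top 110 uM); beads 20 min RT, light-protected.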
JMJD2A Tudor: blocks the human JMJD2A Tudor domain. AlphaScreen JMJD2A-Tudor / H3K4me3 peptide binding. AID 504339. Potency, µM (doses to about 114 µM), for inactives: top-dose activity change, negative = inhibition, hits mostly inhibitors. 4.4% of 390,000 active. O75164; note: % is set by controls: 0 for no effect and ±100 for the full control effect; nearly all actives have a fitted effect of over 50% in size
Sfp PPTase inh: blocks B. subtilis Sfp PPTase activity; Q9F4F7; Biochemical Sfp PPTase activity, qHTS; Potency, µM, without a hit: largest response in the series, negative = inhibition, most hits filed as inhibitors; 3.5% of 310,000 active; AID 1490;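 note: the enzyme is Sfp with the accession as filed and its product quenches rhodamine fluorescence; 0% = enzyme reaction without inhibitor and -100% = no enzyme wells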
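After 15 min at room temperature with compound, 15 nM Sfp received 5 uM rhodamine-CoA plus 12.5 uM BHQ-2-ybbR (50 mM Hepes pH 7.6, 10 mM MgCl2). Rate came from the fluorescence difference over 30 min, ex 525/em 598 nm.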
G9a inh: blocks human histone lysine methyltransferase G9a | Q96KQ7 | G9a H3K9 monomethylation, AlphaScreen, 2 h | Potency, µM (series often up to 102 µM), inactives show at the highest dose activity, negative = inhibition, actives largely listed as inhibitors | 8.8% of 350,000 active; note: % is set by controls: 0 for no effect and ±100 for the full control effect; nearly all actives have a fitted effect of over 75% in size
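Step 1: enzyme (final 20 nM) with compound, 15 min RT. Step 2: substrate peptide 500 nM and SAM 20 uM, 2 h RT. Step 3: anti-H3K9me1 antibody and AlphaScreen beads, 10 min, then plate read.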
L3MBTL1 inh: inhibitors of human L3MBTL1. Potency, µM (doses to about 57.1 µM), for inactives: at the highest dose activity, negative = inhibition, most hits filed as inhibitors. 0.66% of 230,000 active. AlphaScreen L3MBTL1–H3K9me1 peptide binding. AID 485360; note: % is set by controls: 0 for no effect and ±100 for the full control effect; nearly all actives have a fitted effect of over 60% in size
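First, the protein-peptide complex forms for 30 min at room temperature (L3MBTL1 50 nM, biotinylated H3K9me1 peptide 75 nM). Next, compounds are pin-transferred and incubated 30 min. Finally, AlphaScreen beads are added and read after 30 min.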
An asterisk follows results filed as active; ? = inconclusive; · = no result given; [ ] = remark or other dose. In the library only some 12% were active in any assay of this set; here they are far more common. Calls come from the whole dose curve; as a rule, active = well fitted curve in the direction sought with a large enough effect; inconclusive = small, poorly fitted or top-dose-only effect, or another doubt; inactive = no such curve, though single readings can be large; an effect the other way counts as inactive or inconclusive. Potency is the fitted concentration of half-maximal effect.

SMILES | HP1b chromo inh | BAZ2B block | JMJD2A Tudor | Sfp PPTase inh | G9a inh | L3MBTL1 inh
CCOc1cc(/C=C2/SC(=S)N(Cc3ccccc3)C2=O)ccc1O | ? | 22µM* | 50µM* | -2% | 45µM* | ·
Cc1cccc(CSc2cn(CC(=O)N3CCCC3)c3ccccc23)c1 | 1% | ? | -34% | · | -11%[59 µM] | ·
Cc1nc(Nc2ccccc2O)c2oc3ccccc3c2n1 | 17% | -36% | -21% | -7% | -17% | ·
Cc1csc(NC(=O)c2ccc3c(c2)OCO3)n1 | 18% | -3% | -14% | 15% | 6%[59 µM] | ·
Cc1cccc(CCNC(=O)c2cnc3c(C)cccn3c2=O)c1 | 46% | 10% | 10% | · | 11%[59 µM] | ·
CCN(CC)CCCNC(=O)c1nn(-c2ccc(OC)cc2)c(=O)c2c1c1ccccc1n2C | 3% | · | -17% | · | -32%[59 µM] | ·
COc1ccc2nc(N(Cc3cccnc3)C(=O)c3ccc(Cl)cc3)sc2c1 | 9% | -3% | -13% | · | 8%[59 µM] | ·
COc1ccc(C(=S)N(C)C)cc1OC | ? | -16% | -14% | 45µM* | ? | 3%
CSCCC(NC(=O)c1ccccc1)C(=O)Nc1ccc(C)cc1 (stereo unspecified) | 27% | -14% | -20% | 0% | -1%[59 µM] | -9%
COc1ccc(-n2c(-c3ccccc3F)nc3c(cnn3-c3ccc(C)cc3)c2=O)cc1 | 0% | · | -26% | · | -12%[59 µM] | ·
CN1C(=O)/C(=C2\SC(=S)N(NC(=O)c3cccnc3)C2=O)c2ccccc21 | 29% | ? | -12% | 6% | · | 7%
Cc1ccc(OCCOCCNC(C)C)c(Br)c1 | ? | 56µM* | 10µM* | -22% | · | 7%
COc1cc(C2Oc3ccccc3C=C2[N+](=O)[O-])cc(OC)c1OC (stereo unspecified) | -20% | 35µM* | 56µM* | ? | · | ·
CCOC(=O)C1CCC(CNCc2ccccc2C)CC1 (stereo unspecified) | 2% | 0% | -5% | 5% | 50µM* | ·
N#CCCSc1ccccc1NC(=O)c1cc(=O)c2ccccc2o1 | 16% | -18% | -21% | 22µM* | 20µM* | ·
O=C(O)c1ccccc1C(=O)c1ccc(N2CCCC2)c([N+](=O)[O-])c1 | 27% | -14% | -16%[11.4 µM] | -18% | ? | 10%
C[C@@H]1NC(=O)[C@H](CCCN=C(N)N)NC(=O)c2cc([N+](=O)[O-])cc(I)c2NCCC[C@@H](C(N)=O)NC1=O | 1% | -8% | -19% | -5% | 56µM* | 3%
CCN(CC)c1ccc2c(-c3ccc(S(=O)(=O)O)cc3S(=O)(=O)[O-])c3ccc(=[N+](CC)CC)cc-3oc2c1 | 45µM* | 7.9µM* | ? | 89µM* | 40µM* | ·
Cc1ccccc1C(=O)NCc1nc2cccnc2n1Cc1ccccc1 | 28%[57 µM] | -2% | -6% | · | 26%[59 µM] | ·
Cc1cccc(NC(=S)N(Cc2ccc(Br)cc2)Cc2ccc(C(=O)O)cc2)c1 | 21% | -14% | -32% | 8% | ? | ·
CC1=C(C(=O)Nc2ccc(C)cc2C)C(C(C)C)n2nc(SCc3ccccc3Cl)nc2N1 (stereo unspecified) | 0% | 3% | -13% | · | -28%[59 µM] | ·
CCCOc1ccc(CCc2n[nH]c(=S)n2-c2ccccc2)cc1 | 24% | -33% | -24% | -10% | 5.6µM* | -14%
S=c1[nH]nc(-c2cc(-c3ccccc3)n[nH]2)n1/N=C/c1cccc(Cl)c1 | ? | 50µM* | 40µM* | ? | 10µM* | -25%
Cc1ccc(C2=[N+]([O-])C3(CCCCC/C3=N\NC(N)=S)N(O)C2(C)C)o1 (stereo unspecified) | · | ? | · | 71µM* | ? | ·
O=C(NCCCc1nc2ccccc2n1CCOc1ccccc1)C1CCCCC1 | 28%[57 µM] | · | -16%[57.1 µM] | · | · | ·
O=C(NCc1n[nH]c(=S)n1-c1cccc(C(F)(F)F)c1)c1ccc(S(=O)(=O)N2CCCC2)cc1 | 34% | 15% | -32% | -14% | 13µM* | ·
O=c1c2c3c(sc2n(CCN2CCCCC2)c(=O)n1Cc1ccco1)CCCCC3 | -25% | -30% | ? | -2% | 50µM* | ·

Screening data deposited in PubChem by National Center for Advancing Translational Sciences (NCATS).
